# Results reported in PubChem BioAssay AID1259418 (Broad Institute, 2018).
# Among all 3,400 compounds or so, about 840 (25%) were called active. Not shown: some 11% with an inconclusive outcome. These entries were drawn from the full list. Measured potencies and affinities stand elsewhere. Values without a mark were called inactive.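 The calls were made as follows: active = fitted half-maximal concentration of signal decrease at or below twice the sample's top tested concentration; inconclusive = flat curve between -70 and -30 percent, or poor fit; inactive = flat within 30 percent, signal rise, or potency above limit.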
# Assay: T. gondii growth inhibition with IFN-gamma, dose response, cell-based, ME49Luc, HeLa, luciferase, 72 h (AID 1259418)
# Conditions: T. gondii ME49Luc in IFN-y HeLa, active compounds read low, -100% = high-dose IFN-γ control wells; at 19.5 µM unless noted
row,Compound,max activity
1,Cc1ccc(C(=O)Nc2ccc(-c3nc(-c4ccc(C)cc4)co3)cc2)cc1,113% [at 10 µM]
2,O=C(CCn1nnc2cc(-c3noc(-c4cccc5[nH]ccc45)n3)ccc21)N1CCCC1,43%
3,Cc1ccc(NS(=O)(=O)c2cc3c4c(c2)CCC(=O)N4CCC3)cc1C,-11.9%
4,O=C1CCc2cc(S(=O)(=O)NCc3ccc4c(c3)OCO4)cc3c2N1CCC3,-19.9% [at 2.6 µM]
5,O=C1CCc2cc(S(=O)(=O)Nc3ccc4c(c3)OCCO4)cc3c2N1CCC3,-30% [at 0.16 µM]
6,COc1ccc(CNS(=O)(=O)c2cc3c4c(c2)CCC(=O)N4CCC3)cc1,-13.1% [at 10 µM]
7,Cc1ccc(NS(=O)(=O)c2cc3c4c(c2)CCC(=O)N4CCC3)c(C)c1,4.48% [at 2.6 µM]
8,Cc1cccc(C)c1NS(=O)(=O)c1cc2c3c(c1)CCC(=O)N3CCC2,-22%
9,Cc1cc(C)c(NS(=O)(=O)c2cc3c4c(c2)CCC(=O)N4CCC3)c(C)c1,8.39%
10,CCOc1cccc(-c2noc(-c3nnn(Cc4nc(-c5ccccc5)oc4C)c3C)n2)c1,8.01%
11,COc1ccc(-c2nc3c(s2)CN(S(=O)(=O)c2cccc(Cl)c2)CC3)cc1,-9.33% [at 2.6 µM]
12,COc1ccc(-c2nc(Cn3nnc(-c4nc(-c5ccccc5Cl)no4)c3C)c(C)o2)cc1,-7.3% [at 1.35 µM]
13,CCCCc1ccc(Nc2ncnc3c2cnn3-c2ccccc2)cc1,-7.99% [at 0.68 µM]
14,COc1ccc(NC(=O)CN2CCC3(CC2)N=C(c2ccc(F)cc2)C(=O)N3)cc1Cl,-24% [at 0.16 µM]
15,CCc1nc(OCC(=O)Nc2ccccc2CC)c2ccccc2n1,28.5%
16,O=C(CC1CCCC1)Nc1ccc2c(c1)CCC(=O)N2,12.2%
17,Cc1oc(-c2cccc(Cl)c2)nc1Cn1nnc(-c2nc(-c3ccccn3)no2)c1C,-10.2% [at 5 µM]
18,COc1ccc(-c2ccc(C3[C@@H]4CN(C(=O)c5cnccn5)C[C@H]3N4)cc2)cc1 (stereo not given in full),10.5% [at 10 µM]
19,COc1ccccc1-c1ccc(C2[C@@H]3CN(C(=O)c4ccncc4)C[C@H]2N3)cc1 (stereo not given in full),32.2%
20,COc1ccc(C(=O)N2CCC3(CC2)Nc2cc(F)ccc2-n2cccc23)cc1,-22% [at 0.16 µM]
21,CCOC(=O)CSc1nc(NCc2ccc(OC)cc2)c2ccccc2n1,20.1% [at 10 µM]
22,Cc1ccc2c(c1C)-n1cccc1C1(CCN(C(=O)Cc3ccc(F)cc3)CC1)N2,11.4% [at 0.68 µM]
23,O=C(Nc1cncc(-c2nc3ccccc3o2)c1)c1cccc(Cl)c1,14.2% [at 0.16 µM]
24,COc1ccc(S(=O)(=O)N2CCCCN3[C@H](C2)[C@@H](c2ccc(C#CCC(C)C)cc2)[C@@H]3CO)cc1,177% [at 10 µM]

row,Compound,max activity
1,Cc1cccc(NC(=O)N2CCc3nc(-c4ccccc4)sc3C2)c1,-11.3% [at 0.35 µM]
2,CCOc1ccc(CC(=O)Nc2ccc(-c3nc(-c4ccccc4)co3)cc2)cc1OCC,30.5% [at 10 µM]
3,Cc1ccc(NC(=O)CN2CCC3(CC2)N=C(c2ccc(F)cc2)C(=O)N3)cc1C,-13.8% [at 1.35 µM]
4,COc1ccccc1-c1nc(Cn2nnc(-c3nc(-c4ccc(C(F)(F)F)cc4)no3)c2C)c(C)o1,8.9%
5,COc1cccc(NC(=O)Nc2ccc(-c3nc(-c4ccccc4)co3)cc2)c1,66.2%
6,C=CCO[C@@H]1CCN(c2cc(OC)ncn2)[C@H]1Cc1cnn(C)c1,25.2%
7,CC=Cc1ccc2n(c1=O)C[C@H]1[C@H](CO)[C@@H](C(=O)Nc3ccc(-c4ccccc4)cc3)[C@@H]2N1C(=O)CC (mixture of isomers),25.5%
8,Clc1ccc(CSc2nc(NCCc3ccccc3)c3ccccc3n2)cc1,29.6% [at 2.6 µM]
9,Clc1ccc(CSc2nc(NCc3ccccc3)c3ccccc3n2)cc1,30.6% [at 2.6 µM]
10,Clc1cccc(CSc2nc(NCCc3ccccc3)c3ccccc3n2)c1,-7.56% [at 0.16 µM]
11,COc1ccc(CNc2nc(SCc3ccccc3Cl)nc3ccccc23)cc1,17.2%
12,COc1ccc(CCNc2nc(SCc3cccc(F)c3)nc3ccccc23)cc1OC,12% [at 5 µM]
13,Clc1ccc(CNc2nc(SCc3ccc(Cl)cc3)nc3ccccc23)cc1,7.58% [at 2.6 µM]
14,Cc1cccc(-c2nc(Cn3nnc(-c4nc(-c5ccc(Cl)cc5)no4)c3C)c(C)o2)c1,25.6%
15,O=C(NCCc1csc(-c2ccccc2)n1)C1CCN(C(=O)CCc2ccccc2)CC1,-11.1%
16,CCCCC[C@H](CC(=O)NO)C(=O)N[C@H](C(=O)N1CCC[C@H]1CO)C(C)C,15.6%
17,CCOc1ccccc1-c1nc(Cn2c(=O)c3c(C)cc(C)nc3n(-c3ccccc3)c2=O)c(C)o1,5.33% [at 0.16 µM]
18,CC[C@H](C(=O)N1CCCC[C@H]1C(=O)O[C@H](CCc1ccc(OC)c(OC)c1)c1cccc(OCC(=O)NCCNC(=O)COc2cccc([C@@H](CCc3ccc(OC)c(OC)c3)OC(=O)[C@@H]3CCCCN3C(=O)[C@@H](CC)c3cc(OC)c(OC)c(OC)c3)c2)c1)c1cc(OC)c(OC)c(OC)c1,-14% [at 5 µM]
19,Cc1ccc(C)c(-c2coc(-c3ccc(NC(=O)NC4CCCCC4)cc3)n2)c1,6.93% [at 0.16 µM]
20,N#Cc1cccc(-c2ccc3c(c2)[C@H]2[C@H](CCN2Cc2ccc4c(c2)OCO4)[C@@H](CO)N3)c1,21.2% [at 10 µM]
21,N#Cc1cccc(-c2ccc3c(c2)[C@H]2[C@H](CCN2Cc2ccc4c(c2)OCO4)[C@H](CO)N3)c1,17.9% [at 10 µM]
22,C/C=C/c1ccc([C@H]2[C@H]3CN(C(=O)Nc4cccc(OC)c4)CC(=O)N3[C@H]2CO)cc1,-12% [at 21 µM]
23,CCCC#Cc1ccc([C@@H]2[C@H]3CN(C(=O)Nc4cccc(F)c4)CC(=O)N3[C@H]2CO)cc1,7.32% [at 0.16 µM]
24,C/C=C/c1ccc([C@@H]2[C@@H](CO)N3C(=O)CN(C(=O)Nc4cccc(OC)c4)C[C@@H]23)cc1,27% [at 10 µM]

row,Compound,max activity
1,CC(C)CC(=O)N1CCC(C(=O)NCCc2csc(-c3cccs3)n2)CC1,7.82%
2,Cc1ccc(C)c(-c2coc(-c3ccc(NC(=O)Nc4ccc5c(c4)OCO5)cc3)n2)c1,81.1%
3,CCc1nc(OCC(=O)Nc2cccc(C)c2)c2ccccc2n1,-9.62% [at 1.35 µM]
4,Cc1cccc(OCC(=O)N2CSC[C@@H]2C(=O)NCCc2csc(-c3ccccc3)n2)c1,-20.7% [at 0.68 µM]
5,Cc1ccc2c(c1C)-n1cccc1C1(CCN(C(=O)c3c(F)cccc3F)CC1)N2,-8.13% [at 0.16 µM]
6,NC(=O)C1(N2CCCCC2)CCN(c2ncc(NC(=O)c3cccs3)cc2C(=O)O)CC1,8.78% [at 0.16 µM]
7,CSc1cccc(NC(=O)Nc2ccc(-c3nc(-c4ccc(C)cc4)co3)cc2)c1,26.9%
8,O=C(Cn1c(=O)c(S(=O)(=O)c2ccccc2)cc2ccccc21)NC1CCCCC1,2.73%
9,Fc1ccc(CSc2nc(NCc3ccco3)c3ccccc3n2)cc1,-10.7% [at 2.6 µM]
10,Cc1nc(-c2cc(S(=O)(=O)N3CCC(Cc4ccccc4)CC3)c(C)s2)sc1C,9.1% [at 0.16 µM]
11,CCOc1ccccc1-c1nc(CSc2nc3c(c(=O)[nH]2)CN(CCOC)CC3)c(C)o1,20.2% [at 10 µM]
12,CCc1nc(OCC(=O)Nc2ccccc2F)c2ccccc2n1,12.8% [at 10 µM]
13,COc1ccc(NC(=O)CN2CCC3(CC2)N=C(c2cccc(F)c2)C(=O)N3)cc1Cl,18.3% [at 5 µM]
14,Cc1ccc(CSC2=Nc3ccccc3C3=NC(CC(=O)NC4CCCCC4)C(=O)N23)c(C)c1 (stereo not given),15.1% [at 5 µM]
15,O=C(CN1CCC2(CC1)N=C(c1ccc(F)cc1)C(=O)N2)Nc1ccccc1C(F)(F)F,7.82% [at 10 µM]
16,O=C(COc1ccccc1Cl)Nc1cncc(-c2nc3ccccc3o2)c1,-6.28% [at 2.6 µM]
17,COc1cccc(N(Cc2nc(-c3cccc(Cl)c3)oc2C)S(=O)(=O)c2ccccc2)c1,9.67% [at 0.68 µM]
18,COc1ccc(N(Cc2nc(-c3cccc(C)c3)oc2C)S(=O)(=O)c2ccc(C)cc2)cc1,-7.34% [at 1.35 µM]
19,COc1ccc(N(Cc2nc(-c3cccc(Cl)c3)oc2C)S(=O)(=O)c2ccc(OC)cc2)cc1,-8.48% [at 2.6 µM]
20,COc1ccc(N(Cc2nc(-c3cccc(C)c3)oc2C)S(=O)(=O)c2ccc(OC)cc2)cc1,-8.14% [at 0.35 µM]
21,COc1cccc(N(Cc2nc(-c3ccccc3)oc2C)S(=O)(=O)c2ccccc2)c1,-4.33%
22,COc1ccc(CC(=O)N2CCC3(CC2)Nc2cc(F)ccc2-n2cccc23)cc1OC,6.12% [at 2.6 µM]
